{"source": "PubChem BioAssay (Tox21)", "note": "Inconclusive results are not listed. Entries that show only a call come without a potency. Values without a mark were called inactive. The source made the active and inactive calls. Calls follow the shape of the full dose curve. Potency is read from the fitted curve at half-maximal effect.", "data": [{"assay": "qHTS assay to identify small molecule agonists of the AP-1 signaling pathway - cell viability counter screen (AID 1159525); also: nearly all actives have a fitted effect of over 55% in size", "conditions": "ME-180 AP-1-bla cells viability, ATP luminescence, 5 h; series mostly up to 76.8 µM", "excerpt": "National Center for Advancing Translational Sciences [NCATS]\nNIH Chemical Genomics Center [NCGC]\nU.S. Environmental Protection Agency [EPA]\nNational Institutes of Environmental Health Sciences [NIEHS]\nNational Toxicology Program [NTP]\nU.S. Food and Drug Administration [FDA]\nActivator protein-1 (AP-1), a transcription factor, plays an important role in tumor genesis by regulating genes involved in cell proliferation, differentiation, apoptosis, and angiogenesis. AP-1 activity is induced by a complex network of signaling pathways that involves extracellular signals, such as growth factors. The AP-1 protein complex formed from c-Fos and c-Jun binding to the AP-1 response element results in transcriptional activation of genes containing such elements within their promoter.\nLow molecular weight molecules have been discovered and developed to modulate various components of these signaling pathways, for example, MAP kinase inhibitors. However, many points of pathway modulation remain untested due to the lack of chemical probes making this signaling locus of general interest.\nUsing a beta-lactamase reporter-gene under control of the AP-1 response element, a cell-based assay [CellSensor(TM) AP-1-bla ME-180 developed by Invitrogen Corp.] was used to measure EGF-induced signaling. The Tox21 10K library compounds were measured for their ability to positively modulate the action of EC50 EGF on reporter gene activity. Compounds were screened in a 15-pt titration series in 1536-well format. The cytotoxicity of the Tox21 compound library against this cell line was tested in parallel by measuring the intra cellular ATP content in the same wells.\nTox21 Assay Protocol Summary:\n2500 cells/5uL in Opti-MEM medium containing 0.5% dialyzed FBS, 0.1 mM NEAA, 1 mM sodium pyruvate and 10 mM HEPES was dispensed into 1536-well black wall/clear bottom plates using a Multidrop dispenser and cells were cultured at 37 degrees Celsius overnight. Next day 23 nL of compounds dissolved in DMSO, positive controls or DMSO were delivered to each well using a pin tool. The plates were incubated at 37 degrees Celsius for 5 hours. 1 uL of LiveBLAzerTM B/G FRET substrate (Solution A+B+C+D) was added to each well using a Flying Reagent Dispenser. After incubated at room temperature for 2.5 hours the plates were measured on an EnVision plate reader at Excitation 405nm, Emission1=460nm and Emission 2=530nm. The %Activity was determined from the ratio of 460nm/530nm.\nAfter the plates were read for Beta-Lactamase assay on Envision; 3 ul Cell Titer Glo (Promega) was added to measure the cytotoxicity and the plates were then incubated at RT in dark for 30 min. The luminescence was read on ViewLux (Perkin Elmer, Shelton, CT) using 6 sec exposure. ViewLux data was expressed as relative luminescence units.\nFor primary data analysis, raw plate reads for each titration point were first normalized relative to […] EGF control (100%) and DMSO only wells (basal, 0%).\nFor primary data analysis for viability assay, raw plate reads for each titration point were first normalized Tetra n-octyl ammonium bromide control (-100%) and DMSO (control, 100%).", "values": [{"smiles": "CC(C)CCOCCC(C)C", "Potency": "inactive"}, {"smiles": "O=C1OC(OC(=O)c2cccnc2Nc2cccc(C(F)(F)F)c2)c2ccccc21", "note": "(stereo not given)", "Potency": "inactive"}, {"smiles": "CCOC(=O)C1=C(C)NC(C)=C(C(=O)OCC)C1c1ccccc1/C=C/C(=O)OC(C)(C)C", "Potency": "26.8 µM (active)"}, {"smiles": "CCc1cccc(CC)c1N(COC)C(=O)CS(=O)(=O)O", "Potency": "inactive"}, {"smiles": "ClC/C=C\\CCl", "Potency": "inactive"}, {"smiles": "Cc1cncc(C)c1", "Potency": "inactive"}, {"smiles": "C=CC(C)(CCC=C(C)C)OC(=O)/C=C/c1ccccc1", "note": "(stereo not given)", "Potency": "inactive"}, {"smiles": "CC(C)N=C(N)/N=C(\\N)Nc1ccc(Cl)cc1", "Potency": "inactive"}, {"smiles": "CC[N+](CC)(CC)Cc1ccccc1", "Potency": "inactive"}, {"smiles": "CCOC(=O)N1CCC(=C2c3ccc(Cl)cc3CCc3cccnc32)CC1", "Potency": "inactive"}, {"smiles": "C[Si](C)O[Si](C)C", "Potency": "inactive"}, {"smiles": "C/C=C/c1ccc(OC)c(OC)c1", "Potency": "inactive"}, {"smiles": "O=S(=O)(O)CCCN1CCOCC1", "Potency": "inactive"}, {"smiles": "O=C1c2c(O)ccc([N+](=O)[O-])c2C(=O)c2c([N+](=O)[O-])ccc(O)c21", "Potency": "24.3 µM (active)"}, {"smiles": "CCC1(c2cnc[nH]2)Cc2ccccc2C1", "Potency": "inactive"}, {"smiles": "CC(C)(C)c1n[nH]c(=O)n(N)c1=O", "Potency": "inactive"}, {"smiles": "O=C(NO)c1ccccc1", "Potency": "inactive"}, {"smiles": "CCCCCCCC(=O)OCC", "Potency": "inactive"}, {"smiles": "COC(=O)[C@]1(C)CCC[C@@]2(C)[C@H]1CC=C1C=C(C(C)C)CC[C@@H]12", "Potency": "inactive"}, {"smiles": "Cc1cccc(N(C)C)c1", "Potency": "inactive"}, {"smiles": "CCCCCCCCCCCCCCCC", "Potency": "inactive"}, {"smiles": "CC(C)(C)C1=CC(=O)C=C(C(C)(C)C)C1=O", "Potency": "inactive"}, {"smiles": "CCCCCCCC(OC)OC", "Potency": "inactive"}, {"smiles": "CCCCCCCCCCCCCCNCCO", "Potency": "inactive"}, {"smiles": "c1cc[nH]c1", "Potency": "inactive"}, {"smiles": "CC1=C(/C=C/C(C)=C/C=C/C(C)=C/C(=O)Nc2ccc(O)cc2)C(C)(C)CCC1", "Potency": "44.8 µM (active)"}, {"smiles": "CCCN(CCc1cccs1)[C@H]1CCc2c(O)cccc2C1", "Potency": "inactive"}, {"smiles": "O=Nc1ccc(NO)cc1", "Potency": "inactive"}, {"smiles": "C[Si](C)(C)Cl", "Potency": "inactive"}, {"smiles": "Oc1cc2ccccc2cc1O", "Potency": "inactive"}, {"smiles": "CCc1cccc(CC)c1NC(=O)C(=O)O", "Potency": "inactive"}, {"smiles": "O=Cc1ccc(F)cc1", "Potency": "inactive"}, {"smiles": "CCCCCCCCCC(=O)N(C)C", "Potency": "inactive"}, {"smiles": "O=C1OC(=O)c2ccc3c4c(ccc1c24)C(=O)OC3=O", "Potency": "inactive"}, {"smiles": "S=C(SSSSSSC(=S)N1CCCCC1)N1CCCCC1", "viability change, negative = cytotoxic": "2.16% [at 15.8 µM]"}, {"smiles": "CCCCN(CCCC)CCC(O)c1cc2c(Cl)cc(Cl)cc2c2cc(C(F)(F)F)ccc12", "note": "(stereo not given)", "Potency": "inactive"}, {"smiles": "C=CC(C)C#N", "note": "(stereo not given)", "Potency": "inactive"}, {"smiles": "COc1cc(C(C)C)c2c(c1)S(=O)(=O)N(COc1cc(=O)n3cccc(OCCN4CCCCC4)c3n1)C2=O", "viability change, negative = cytotoxic": "-17.4% [at 15.8 µM]"}, {"smiles": "CS(C)(=O)=O", "Potency": "inactive"}, {"smiles": "CCC1CCCCC1", "Potency": "inactive"}]}]}
